{
  "source": "PubChem BioAssay (NCATS)",
  "note": "Inconclusive results are not listed. The source made the active and inactive calls. Calls follow the shape of the dose curve; as a rule, active = well fitted cell-killing curve with a large enough effect; inconclusive = small, poorly fitted or top-dose-only effect; inactive = no such curve, though single readings can be large or run the other way. % is scaled to controls: 0 for no effect and ±100 for the full control effect; potency is read from the fitted curve at half-maximal effect.",
  "data": [
    {"experiment": "qHTS of pediatric cancer cell lines to identify multiple opportunities for drug repurposing: Primary screen for MG 63 (6-TG R) cells (AID 1347105); also: nearly all actives have a fitted effect of over 50% in size", "conditions": "MG 63 (6-TG R) viability, CellTiter-Glo, 48 h; series mostly up to 46 µM; activity change, negative = cytotoxic: at the top concentration", "from_the_text": "Drug repurposing or repositioning has been offered as a strategy for drug development in oncology programs. This approach has special potential for childhood cancers and other rare or orphan diseases, where the expected return on new drug development has been a disincentive to pharmaceuticals. […] In this project we exploit the poly-pharmacology of drugs to discover new indications via phenotypic screening of a panel of 19 well-characterized cell lines derived from solid tumors seen in children and adolescents. The goal is to identify approved drugs with previously unrecognized anticancer properties that has the potential to reveal new mechanisms and biological processes involved in carcinogenesis or drug resistance. We employed a titration-based paradigm (quantitative high-throughput screening or qHTS), where all compounds were tested at multiple concentrations for their effect on cell viability. Concentration-response curves (CRCs) were derived directly from the primary screen, and both potency and efficacy values were used to identify compounds with robust bioactivity profiles. We screened the NIH Chemical Genomics Center (NCGC) Pharmaceutical Collection (NPC) and Mechanism Interrogation Plate (MIPE) small molecule collections of approved and investigational compounds against these cell lines; and measured metabolically active cells after 48 hours of compound treatment as a proxy for cell viability. […] Assay Submitter: Nathalia J. Martinez, National Center for Advancing Translational Sciences, National Institutes of Health, Rockville, MD, USA; email: natalia.martinez@nih.gov Shen, M et al. Quantitative high-throughput phenotypic screening of pediatric cancer cell lines identifies multiple opportunities for drug repurposing. Oncotarget 2017 Dec 19;9(4):4758-4772. PMID 29435139.\nThe cells were obtained from University of North Carolina (UNC), Pediatric Preclinical Testing Program (PPT), and Coriell Institute (CI). qHTS cell viability assay: Cells were assayed in growth media at a density of 500-1,000 cells/well. Five microliters of cells were dispensed into 1,536-well, white, solid-bottom, TC-treated plates (Greiner Bio One) using a multidrop dispenser and incubated at 37 degrees C, 5% CO2, under a humidified atmosphere for 5 hours. Twenty-three nanoliters of compounds and controls (neutral control DMSO or positive control bortezomib at final concentration of 2.3 µM) were subsequently transferred by Kalypsys pintool. For primary screens, the MIPE collection was tested at 11-point dilutions (final concentrations range from 0.78 nM to 46 µM) and the NPC collection at 8-point dilutions (final concentrations range from 0.59 nM to 46 µM). Compounds tested in follow-up screens were assayed at 11-point dilutions. Cells were incubated for 48 hours, followed by addition of 3 µL of CellTiter-Glo (Promega). After a 15 min incubation at room temperature, samples were analyzed for luminescence intensity using a ViewLux High-throughput CCD imager equipped with clear filters.", "values": [
      {"smiles": "CCCCCCCCCCCCCC(=O)OC(C)C", "activity change, negative = cytotoxic": "2.37% (inactive)"},
      {"smiles": "CCNC(=O)NCc1cccc(Cl)c1", "activity change, negative = cytotoxic": "-24.4% (inactive)"},
      {"smiles": "FC1(F)C(F)(F)C(F)(F)C2(F)C(F)(F)C(F)(F)C(F)(F)C(F)(F)C2(F)C1(F)F", "note": "(stereo not given)", "activity change, negative = cytotoxic": "-6.26% (inactive)"},
      {"smiles": "C[C@H]1O[C@@H](O[C@H]2CC[C@@]3(C)[C@H](CC[C@@H]4[C@@H]3C[C@@H](O)[C@]3(C)[C@@H](C5=CC(=O)OC5)CC[C@]43O)C2)C[C@H](O)[C@@H]1O[C@H]1C[C@H](O)[C@H](O[C@H]2C[C@H](O)[C@H](O[C@@H]3O[C@H](CO)[C@@H](O)[C@H](O)[C@H]3O)[C@@H](C)O2)[C@@H](C)O1", "Potency": "0.0841 µM (active)"},
      {"smiles": "Nc1ccc(S(=O)(=O)Nc2cnc3ccccc3n2)cc1", "activity change, negative = cytotoxic": "-5.86% (inactive)"},
      {"smiles": "Cc1cc(-c2ccccc2)nnc1NCCN1CCOCC1", "activity change, negative = cytotoxic": "-29.2% (inactive)"},
      {"smiles": "CCCCC(CC)COC(=O)c1ccc(N(C)C)cc1", "note": "(stereo not given)", "activity change, negative = cytotoxic": "-25.7% (inactive)"},
      {"smiles": "CC(C)(C)NCC(O)COc1cccc2c1C[C@H](O)[C@H](O)C2", "note": "(stereo not given in full)", "activity change, negative = cytotoxic": "-20.5% (inactive)"},
      {"smiles": "O=C(Nc1ccc([N+](=O)[O-])cc1)Nc1ccc([N+](=O)[O-])cc1", "activity change, negative = cytotoxic": "-5.18% (inactive)"},
      {"smiles": "CC(CNC1CCCCC1)OC(=O)c1ccccc1", "note": "(stereo not given)", "activity change, negative = cytotoxic": "-25.2% (inactive)"},
      {"smiles": "CN(C)CCOC(=O)C(c1ccccc1)C1(O)CCCC1", "note": "(stereo not given)", "activity change, negative = cytotoxic": "-7.59% (inactive)"},
      {"smiles": "N#C/C(=C1\\SCC(c2ccccc2Cl)S1)n1ccnc1", "note": "(stereo not given)", "activity change, negative = cytotoxic": "-21.8% (inactive)"},
      {"smiles": "CC(C)(C)CC(C)(C)c1ccc(O)c(-n2nc3ccccc3n2)c1", "activity change, negative = cytotoxic": "-13% (inactive)"},
      {"smiles": "O=C(O)Cc1csc(-c2ccc(Cl)cc2)n1", "activity change, negative = cytotoxic": "-24% (inactive)"},
      {"smiles": "NS(=O)(=O)c1ccc(Cl)c(S(N)(=O)=O)c1", "activity change, negative = cytotoxic": "-15% (inactive)"},
      {"smiles": "CCCCCCCCCCCCCCCCO", "activity change, negative = cytotoxic": "9.11% (inactive)"},
      {"smiles": "CCN(CC)CCNC(=O)c1cc(Br)c(N)cc1OC", "activity change, negative = cytotoxic": "-10.4% (inactive)"},
      {"smiles": "CCOC(=O)C(C#N)=C(c1ccccc1)c1ccccc1", "activity change, negative = cytotoxic": "-5.59% (inactive)"},
      {"smiles": "O=C(O)C(Cc1cc(I)c(O)c(I)c1)c1ccccc1", "note": "(stereo not given)", "activity change, negative = cytotoxic": "-15.2% (inactive)"},
      {"smiles": "CN(C)CCC[C@@]1(c2ccc(F)cc2)OCc2cc(C#N)ccc21", "activity change, negative = cytotoxic": "-26.5% (inactive)"},
      {"smiles": "CCC(CC)(CC(=O)Nc1cccc(/C=C/c2nc(C3CCC3)cs2)c1)C(=O)O", "activity change, negative = cytotoxic": "-7.04% (inactive)"},
      {"smiles": "O=C(O)C1(C(=O)O)CCC1.[NH2-].[NH2-].[Pt+2]", "activity change, negative = cytotoxic": "-20.4% (inactive)"},
      {"smiles": "O=S(=O)(O)c1ccc(O)cc1", "activity change, negative = cytotoxic": "-2.64% (inactive)"},
      {"smiles": "CCCCCCCCNC(C)C(O)c1ccc(SC(C)C)cc1", "note": "(stereo not given)", "Potency": "26.6 µM (active)"},
      {"smiles": "NC(=O)c1ccccc1O", "activity change, negative = cytotoxic": "-30.8% (inactive)"},
      {"smiles": "CN1CCN(c2c(F)cc3c(=O)c(C(=O)O)cn4c3c2SCC4)CC1", "activity change, negative = cytotoxic": "41.4% (inactive)"},
      {"smiles": "CCN(CC)CCOc1ccccc1C(=O)CCc1ccccc1", "activity change, negative = cytotoxic": "-12.5% (inactive)"},
      {"smiles": "COc1ccc(S(=O)(=O)N2c3ccc(Cl)cc3[C@@](O)(c3ccccc3Cl)[C@H]2C(=O)N2CCC[C@@H]2C(N)=O)cc1OC", "activity change, negative = cytotoxic": "-23.2% (inactive)"},
      {"smiles": "CC(=O)O[C@]1(C(C)=O)CC[C@H]2[C@@H]3C=C(C)C4=CC(=O)CC[C@]4(C)[C@H]3CC[C@@]21C", "activity change, negative = cytotoxic": "5.57% (inactive)"},
      {"smiles": "Cc1cc(NS(=O)(=O)c2ccc(N)cc2)nc(C)n1", "activity change, negative = cytotoxic": "8.25% (inactive)"},
      {"smiles": "CCCCN1C[C@H](O)[C@@H](O)[C@H](O)[C@H]1CO", "activity change, negative = cytotoxic": "-15.9% (inactive)"},
      {"smiles": "O=C1OC(CN2CCOCC2)CN1/N=C/c1ccc([N+](=O)[O-])o1", "note": "(stereo not given)", "activity change, negative = cytotoxic": "66.3% (inactive)"},
      {"smiles": "C[N+]1(C)CCC(=C(c2ccccc2)c2ccccc2)CC1", "activity change, negative = cytotoxic": "-6.07% (inactive)"},
      {"smiles": "NCc1ccccc1Sc1ccccc1CO", "activity change, negative = cytotoxic": "-7.03% (inactive)"},
      {"smiles": "CCCCNc1ccc(C(=O)OCCOCCOCCOCCOCCOCCOCCOCCOCCOC)cc1", "activity change, negative = cytotoxic": "-24.1% (inactive)"},
      {"smiles": "COc1cc(C(=O)NCc2ccc(OCCN(C)C)cc2)cc(OC)c1OC", "activity change, negative = cytotoxic": "-26.5% (inactive)"},
      {"smiles": "CC1CCc2c(N3CCC(O)CC3)c(F)cc3c(=O)c(C(=O)O)cn1c23", "note": "(stereo not given)", "activity change, negative = cytotoxic": "47.7% (inactive)"},
      {"smiles": "NCCNC(=O)c1ccc(Cl)cn1", "activity change, negative = cytotoxic": "-3.41% (inactive)"},
      {"smiles": "Cc1ccc(S(=O)(=O)NC(=O)NC2CCCC2)cc1", "activity change, negative = cytotoxic": "-0.0972% (inactive)"},
      {"smiles": "C#C[C@]1(O)CC[C@H]2[C@@H]3[C@H](C)CC4=C(CCC(=O)C4)[C@H]3CC[C@@]21C", "activity change, negative = cytotoxic": "-19.5% (inactive)"}
    ]}
  ]
}
